# Reference: the supplement of paper PMC8728848
# This excerpt belongs to a sample that is enriched for the strongest signals.
# B1: Pbx2CASH domain (Cryptococcus neoformans) (protein)
# chain: GIPGPNRLYRLSGPIIFTAADQEIATYGYPTGSERAVLRVEGRNTATAIQGDCRRCARVSVKNLVVDGNRKKLGRMRDFQLATGLVVLGGNEGQSIQNSWIKNPRGFTAIHIREGDKLQCSGARVEKNEIGPVGEEYDPEKDGDDPEMSPLGRPLADGVSIACRDSFIRDNTFRDNTDAAIVVYCSPGTLIHA
# Key:
# Test in all cases: glycan array binding signal (z-score within array); higher = stronger binding
# Conditions in all cases: glycan notation: IUPAC condensed, linker removed
# [1] = molecular target: Fuc(a1-2)Gal(b1-3)GalNAc(b1-4)[Neu5Ac(a2-3)]Gal(b1-4)Glc
# Procedure, shortened: (§1)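 From the Consortium for Functional Glycomics database, 3228 arrays were curated, keeping only those whose protein sequence was available. Binding is given as a within-array Z-score averaged across arrays sharing a protein sequence and across linkers. Negative Z-scores can be read as non-binding.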
# [2] = molecular target: Fuc(a1-2)Gal(b1-3)[Fuc(a1-4)]GlcNAc(b1-2)Man(a1-3)[Fuc(a1-2)Gal(b1-3)[Fuc(a1-4)]GlcNAc(b1-2)Man(a1-3)]Man(b1-4)GlcNAc(b1-4)GlcNAc
# Procedure, shortened: as §1
# [3] = molecular target: Fuc(a1-2)Gal(b1-3)[Fuc(a1-4)]GlcNAc(b1-3)[Gal(b1-4)GlcNAc(b1-6)]Gal(b1-4)Glc
# Procedure, shortened: as §1
# [4] = molecular target: Fuc(a1-2)Gal(b1-4)GlcNAc(b1-2)Man(a1-3)[Fuc(a1-2)Gal(b1-4)GlcNAc(b1-2)Man(a1-6)]Man(b1-4)GlcNAc(b1-4)[Fuc(a1-6)]GlcNAc
# Procedure, shortened: as §1
# [5] = molecular target: Fuc(a1-2)Gal(b1-4)[Fuc(a1-3)]GlcNAc(b1-3)GalNAc
# Procedure, shortened: as §1
# [6] = molecular target: Fuc(a1-2)Gal(b1-4)[Fuc(a1-3)]GlcNAc(b1-3)[Neu5Ac(a2-6)Gal(b1-4)GlcNAc(b1-6)]Gal(b1-4)Glc
# Procedure, shortened: as §1
# [7] = molecular target: Fuc(a1-2)[Gal(a1-3)]Gal(b1-4)[Fuc(a1-3)]GlcNAc
# Procedure, shortened: as §1
# [8] = molecular target: Fuc(a1-2)[GalNAc(a1-3)]Gal(b1-4)GlcNAc(b1-2)Man(a1-3)[Fuc(a1-2)[GalNAc(a1-3)]Gal(b1-4)GlcNAc(b1-2)Man(a1-6)]Man(b1-4)GlcNAc(b1-4)[Fuc(a1-6)]GlcNAc
# Procedure, shortened: as §1
# [9] = molecular target: Fuc(a1-2)[GalNAc(a1-3)]Gal(b1-4)[Fuc(a1-3)]GlcNAc(b1-3)GalNAc
# Procedure, shortened: as §1
# [10] = molecular target: Fuc(a1-3)GlcNAc
# Procedure, shortened: as §1
# [11] = molecular target: Fuc(a1-3)[Gal(b1-4)]GlcNAc(b1-2)Man(a1-3)[Fuc(a1-3)[Gal(b1-4)]GlcNAc(b1-2)Man(a1-6)]Man(b1-4)GlcNAc(b1-4)GlcNAc
# Procedure, shortened: as §1
# [12] = molecular target: Gal(a1-3)Gal(b1-3)GlcNAc
# Procedure, shortened: as §1
# [13] = molecular target: Gal(a1-3)Gal(b1-3)GlcNAc(b1-2)Man
# Procedure, shortened: as §1
# [14] = molecular target: Gal(a1-3)Gal(b1-3)[Fuc(a1-4)]GlcNAc(b1-2)Man(a1-3)[Gal(a1-3)Gal(b1-3)[Fuc(a1-4)]GlcNAc(b1-2)Man(a1-6)]Man(b1-4)GlcNAc(b1-4)GlcNAc
# Procedure, shortened: as §1
# [15] = molecular target: Gal(a1-3)Gal(b1-4)GlcNAc(b1-2)Man(a1-3)[Gal(a1-3)Gal(b1-4)GlcNAc(b1-2)Man(a1-6)]Man(b1-4)GlcNAc(b1-4)GlcNAc
# Procedure, shortened: as §1
# [16] = molecular target: Gal(a1-3)Gal(b1-4)GlcNAc(b1-6)GalNAc
# Procedure, shortened: as §1
# [17] = molecular target: Gal(b1-2)Gal
# Procedure, shortened: as §1
# [18] = molecular target: Gal(b1-3)GlcNAc(b1-3)Gal(b1-4)GlcNAc(b1-2)[Gal(b1-3)GlcNAc(b1-3)Gal(b1-4)GlcNAc(b1-6)]Man(a1-6)[Gal(b1-3)GlcNAc(b1-3)Gal(b1-4)GlcNAc(b1-2)Man(a1-3)]Man(b1-4)GlcNAc(b1-4)[Fuc(a1-6)]GlcNAc
# Procedure, shortened: as §1
# [19] = molecular target: Gal(b1-3)GlcNAc(b1-3)GalNAc
# Procedure, shortened: as §1
# [20] = molecular target: Gal(b1-3)[Fuc(a1-4)]GlcNAc(b1-2)Man(a1-3)[Gal(b1-3)[Fuc(a1-4)]GlcNAc(b1-2)Man(a1-6)]Man(b1-4)GlcNAc(b1-4)[Fuc(a1-6)]GlcNAc
# Procedure, shortened: as §1
# [21] = molecular target: Gal(b1-3)[Fuc(a1-4)]GlcNAc(b1-6)GalNAc
# Procedure, shortened: as §1
# [22] = molecular target: Gal(b1-3)[Neu5Ac(a2-6)]GlcNAc(b1-4)Gal(b1-4)Glc
# Procedure, shortened: as §1
# [23] = molecular target: Gal(b1-4)GlcNAc(b1-2)Man(a1-3)[Gal(b1-4)GlcNAc(b1-2)Man(a1-6)]Man(b1-4)GlcNAc(b1-4)[Fuc(a1-6)]GlcNAc
# Procedure, shortened: as §1
# [24] = molecular target: Gal(b1-4)GlcNAc(b1-2)[Gal(b1-4)GlcNAc(b1-4)]Man(a1-3)[GlcNAc(b1-4)][Gal(b1-4)GlcNAc(b1-2)[Gal(b1-4)GlcNAc(b1-6)]Man(a1-6)]Man(b1-4)GlcNAc(b1-4)GlcNAc
# Procedure, shortened: as §1
# [25] = molecular target: Gal(b1-4)GlcNAc(b1-2)[Gal(b1-4)GlcNAc(b1-6)]Man(a1-6)[Gal(b1-4)GlcNAc(b1-2)Man(a1-3)]Man(b1-4)GlcNAc(b1-4)GlcNAc
# Procedure, shortened: as §1
# [26] = molecular target: Gal(b1-4)GlcNAc(b1-3)Gal(b1-4)GlcNAc(b1-2)Man(a1-3)[Gal(b1-4)GlcNAc(b1-3)Gal(b1-4)GlcNAc(b1-2)Man(a1-6)]Man(b1-4)GlcNAc(b1-4)GlcNAc
# Procedure, shortened: as §1
# [27] = molecular target: Gal(b1-4)GlcNAc(b1-3)Gal(b1-4)GlcNAc(b1-2)Man(a1-3)[Gal(b1-4)GlcNAc(b1-3)Gal(b1-4)GlcNAc(b1-2)Man(a1-6)]Man(b1-4)GlcNAc(b1-4)[Fuc(a1-6)]GlcNAc
# Procedure, shortened: as §1
# [28] = molecular target: Gal(b1-4)GlcNAc(b1-3)Gal(b1-4)GlcNAc(b1-3)Gal(b1-4)GlcNAc(b1-2)Man(a1-3)[Gal(b1-4)GlcNAc(b1-3)Gal(b1-4)GlcNAc(b1-3)Gal(b1-4)GlcNAc(b1-2)Man(a1-6)]Man(b1-4)GlcNAc(b1-4)GlcNAc
# Procedure, shortened: as §1
# [29] = molecular target: Gal(b1-4)GlcNAc(b1-3)Gal(b1-4)GlcNAc(b1-3)Gal(b1-4)GlcNAc(b1-2)Man(a1-3)[Gal(b1-4)GlcNAc(b1-3)Gal(b1-4)GlcNAc(b1-3)Gal(b1-4)GlcNAc(b1-2)Man(a1-6)]Man(b1-4)GlcNAc(b1-4)[Fuc(a1-6)]GlcNAc
# Procedure, shortened: as §1
binder,measurement,setting,value
B1,glycan array binding signal (z-score),[1],-0.327
same,glycan array binding signal (z-score),[2],0.448
same,glycan array binding signal (z-score),[3],-0.27
same,glycan array binding signal (z-score),[4],0.625
same,glycan array binding signal (z-score),[5],5.37
same,glycan array binding signal (z-score),[6],0.299
same,glycan array binding signal (z-score),[7],-0.331
same,glycan array binding signal (z-score),[8],-0.315
same,glycan array binding signal (z-score),[9],2.74
same,glycan array binding signal (z-score),[10],-0.751
same,glycan array binding signal (z-score),[11],-0.141
same,glycan array binding signal (z-score),[12],0.751
same,glycan array binding signal (z-score),[13],1.4
same,glycan array binding signal (z-score),[14],2.46
same,glycan array binding signal (z-score),[15],0.227
same,glycan array binding signal (z-score),[16],-0.025
same,glycan array binding signal (z-score),[17],-0.585
same,glycan array binding signal (z-score),[18],2.19
same,glycan array binding signal (z-score),[19],0.422
same,glycan array binding signal (z-score),[20],-0.077
same,glycan array binding signal (z-score),[21],1.39
same,glycan array binding signal (z-score),[22],-0.128
same,glycan array binding signal (z-score),[23],-0.487
same,glycan array binding signal (z-score),[24],0.057
same,glycan array binding signal (z-score),[25],-0.632
same,glycan array binding signal (z-score),[26],3.98
same,glycan array binding signal (z-score),[27],0.897
same,glycan array binding signal (z-score),[28],6.89
same,glycan array binding signal (z-score),[29],0.266
